Potency estimated from few doses data for 20 compounds are collected here from publication PMC11062922 (Nature Chemical Biology, 2023).

Holding throughout (design): species or system human, MV4-11 + K-562 + COLO205 + SK-N-BE2 + OVCAR-8
For one assay, the system named is ADCK1. To be noted: read-out: apparent Kd, n = 1.
Another assay concerns PHKG2. To be noted: read-out: apparent Kd; compound concentrations:100 nM and 1000 nM (sheet 'Samples'); n = 1.
In another assay the test system is PRKAA2. To be noted: read-out: apparent Kd; compound concentrations:100 nM and 1000 nM (sheet 'Samples'); n = 1.
Another assay relates to RPS6KA4. To be noted: read-out: apparent Kd, n = 1.
Another assay deals with STK3. To be noted: read-out: apparent Kd, n = 1.
The next assay deals with TNIK. To be noted: read-out: apparent Kd, n = 1.
The subject of the next assay is CSNK1A1. To be noted: read-out: apparent Kd, n = 1.
The next assay concerns PRKX. To be noted: read-out: apparent Kd, compound concentrations: 100 nM and 1000 nM (sheet 'Samples'), n = 1.
A further assay deals with ROCK2. To be noted: read-out: apparent Kd; compound concentrations: 100 nM and 1000 nM (sheet 'Samples'), CATDS: 0.17011597804612999; n = 1.
Another assay deals with CDK17. To be noted: read-out: apparent Kd, compound concentrations: 100 nM and 1000 nM (sheet 'Samples'), n = 1.
The subject of the next assay is STK16. To be noted: read-out: apparent Kd, compound concentrations: 100 nM and 1000 nM (sheet 'Samples'), n = 1.
The next assay has as its system RIOK2. To be noted: read-out: apparent Kd, n = 1.
Another assay deals with BUB1. To be noted: read-out: apparent Kd; compound concentrations:100 nM and 1000 nM (sheet 'Samples'); n = 1.
A further assay concerns EPHA2. To be noted: read-out: apparent Kd, n = 1.
Another assay deals with MAPK8. To be noted: read-out: apparent Kd, n = 1.
A further assay has as its system PTK6. To be noted: read-out: apparent Kd, n = 1.
The next assay has as its system YES1. To be noted: read-out: apparent Kd; compound concentrations:100 nM and 1000 nM (sheet 'Samples'); n = 1.
A further assay concerns HCK. To be noted: read-out: apparent Kd; compound concentrations: 100 nM and 1000 nM (sheet 'Samples'), CATDS: 1.9651331650111199E-2; n = 1.
A further assay relates to SRC. To be noted: read-out: apparent Kd; compound concentrations: 100 nM and 1000 nM (sheet 'Samples'), CATDS: 2.0715769219535499E-2; n = 1.
The next assay concerns CSNK1E. To be noted: read-out: apparent Kd, n = 1.
[1] abbreviates: compound concentrations:100 nM and 1000 nM (sheet 'Samples').

SMILES strings stand for the structures. Like-named read-outs stand apart in the source and are kept apart here.

As for `O=C(O)C(F)(F)F.O=c1[nH]ccc2nc(N[C@@H]3CCNC3)nc(Nc3cc(Cl)cc(Cl)c3)c12` [GSK2188764A], the potency estimated from few doses with ADCK1 (setting [1]) is 1680 nM; with PHKG2, 786 nM; with PRKAA2, 106 nM; with RPS6KA4 (setting [1]), 472 nM; with STK3 (setting [1]) it was 847 nM; with TNIK (setting [1]) it was 1270 nM.
With `Cc1cccc(Nc2nc(N[C@H]3CCNC3)ncc2C(N)=O)c1.Cl` [GSK2197149A], the potency estimated from few doses with ADCK1 (setting [1]) is 1560 nM; with CSNK1A1 (setting [1]) it was 1560 nM; in the assay with TNIK (setting [1]), 1590 nM.
In the case of `NCC(NC(=O)c1cc(-c2cn[nH]c2)c(-c2ccnc3[nH]ccc23)s1)c1ccccc1.NCC(NC(=O)c1cc(-c2cn[nH]c2)c(-c2ccnc3[nH]ccc23)s1)c1ccccc1.O=C(O)C(F)(F)F.O=C(O)C(F)(F)F` (stereo not shown) [GSK1325775A], the potency estimated from few doses in the assay with CSNK1A1 (compound concentrations: 100 nM and 1000 nM (sheet 'Samples'), CATDS: 3.28567634973949E-2) was 1500 nM; with PRKX (CATDS: 4.4311971030028298E-2), 641 nM; in the assay on ROCK2 it was 47.4 nM.
`CN(C)CCNC(=O)Nc1ccc(N(C)c2ccnc(Nc3ccc(CS(C)(=O)=O)cc3)n2)cc1.Cl` [GW830900A]: the potency estimated from few doses in the assay with ADCK1 (setting [1]) was 88.9 nM.
For `CNCC#Cc1c(F)ccc2c1/C(=C/c1[nH]ccc1OC)C(=O)N2.Cl` [RO0281601-001], the potency estimated from few doses with CDK17 (CATDS: 2.8122134627670499E-2) is 838 nM; in the assay on RPS6KA4 (compound concentrations: 100 nM and 1000 nM (sheet 'Samples'), CATDS: 3.0047903909945699E-2), 696 nM; in the assay on STK16 (CATDS: 2.5135483463970699E-2), 1180 nM; in the assay with STK3 (compound concentrations: 100 nM and 1000 nM (sheet 'Samples'), CATDS: 2.2839730138462501E-2), 1650 nM; with TNIK (compound concentrations: 100 nM and 1000 nM (sheet 'Samples'), CATDS: 2.1303462940689799E-2) it was 2180 nM.
For the compound `COC(=O)c1cccc(NC(=O)NC2CCN(c3ccnc(Nc4cc(OC)c(OC)c(OC)c4)n3)C2)c1` (stereo not shown) [GSK1379767A], the potency estimated from few doses in the assay with RIOK2 (compound concentrations: 100 nM and 1000 nM (sheet 'Samples'), CATDS: 9.3299595876540298E-2) is 2110 nM.
For `CS(=O)(=O)CCn1c(=O)c(Oc2ccc(F)cc2F)cc2cnc(NC3CCOCC3)nc21` [RO5027956-000], the potency estimated from few doses in the assay with BUB1 is 1490 nM; in the assay on EPHA2 (setting [1]) it was 1060 nM; in the assay with MAPK8 (setting [1]), 1130 nM; in the assay with PTK6 (setting [1]) it was 1310 nM.
For the compound `COc1cc(Nc2nccc(-c3cnn4ncccc34)n2)cc(OC)c1` [GW801372X], the potency estimated from few doses in the assay on CDK17 (CATDS: 1.7691642172044799E-2) was 1920 nM; with MAPK8 (compound concentrations: 100 nM and 1000 nM (sheet 'Samples'), CATDS: 2.2830325415810902E-2) it was 746 nM; in the assay on RIOK2 (compound concentrations: 100 nM and 1000 nM (sheet 'Samples'), CATDS: 1.79748800643771E-2) it was 1790 nM; with STK16 (CATDS: 1.87533606847229E-2), 1500 nM.
With `CNc1cc(-c2ccc3c(N)n[nH]c3c2)nc(N)n1` [GSK2224810A], the potency estimated from few doses is 2450 nM with CSNK1A1 (setting [1]) and 1160 nM with YES1.
For `Nc1nc(Nc2ccccc2)cc(-c2ccc3c(N)n[nH]c3c2)n1` [GSK2225749A], the potency estimated from few doses with BUB1 was 1900 nM.
On to `CNCc1ccc(-c2cc(-c3nc(-c4ccc(S(=O)(=O)C(C)C)cc4)cnc3N)on2)cc1` [VE-822], for which the potency estimated from few doses in the assay with TNIK (setting [1]) is 1650 nM.
As for `Cc1ccccc1-n1ncc(C(=O)c2ccccc2)c1N` [RO1151248-000], the potency estimated from few doses is 1440 nM with EPHA2 (compound concentrations: 100 nM and 1000 nM (sheet 'Samples'), CATDS: 1.9884880942714601E-2); 1480 nM in the assay with HCK; 1160 nM in the assay with PTK6 (compound concentrations: 100 nM and 1000 nM (sheet 'Samples'), CATDS: 2.16089189660327E-2); 1290 nM in the assay on SRC; 1860 nM in the assay on STK16 (CATDS: 1.8222125974055099E-2).
As for `CCN(CC)Cc1ccc(Nc2nccc(-c3cnn4ncccc34)n2)cc1` [GW780056X], the potency estimated from few doses with ADCK1 (compound concentrations: 100 nM and 1000 nM (sheet 'Samples'), CATDS: 2.0575256748511801E-2) was 1200 nM; in the assay on CDK17 (CATDS: 2.15986885679498E-2), 1030 nM; with CSNK1E (compound concentrations: 100 nM and 1000 nM (sheet 'Samples'), CATDS: 7.3916034222461E-2), 72.1 nM; with MAPK8 (compound concentrations: 100 nM and 1000 nM (sheet 'Samples'), CATDS: 2.1413758236852699E-2), 1050 nM.
With `Cc1n[nH]c2cc(Nc3ccnc(Nc4cccc(CN5CCOCC5)c4)n3)ccc12` [GW682569X], the potency estimated from few doses in the assay with ADCK1 (compound concentrations: 100 nM and 1000 nM (sheet 'Samples'), CATDS: 0.121280285214534) was 760 nM; with MAPK8 (compound concentrations: 100 nM and 1000 nM (sheet 'Samples'), CATDS: 8.8519756402374403E-2), 1870 nM.
As to `c1ccc(-c2n[nH]cc2Nc2ccnc3ccccc23)nc1` [GW694077X], the potency estimated from few doses with CSNK1A1 (compound concentrations: 100 nM and 1000 nM (sheet 'Samples'), CATDS: 2.3053021042780501E-2) is 2030 nM; with CSNK1E (compound concentrations: 100 nM and 1000 nM (sheet 'Samples'), CATDS: 2.3726321551731398E-2) it was 1790 nM; with MAPK8 (compound concentrations: 100 nM and 1000 nM (sheet 'Samples'), CATDS: 2.3443095841232799E-2), 1880 nM; in the assay on RIOK2 (compound concentrations: 100 nM and 1000 nM (sheet 'Samples'), CATDS: 3.1389541451057497E-2), 683 nM.
For the compound `CS(=O)(=O)Nc1ccc(-c2ccnc3[nH]ccc23)cc1` [GSK993273A], the potency estimated from few doses in the assay on RIOK2 (setting [1]) was 1670 nM.
`O=C1N=C(N[C@H](CO)c2ccccc2)S/C1=C\c1ccc2ncccc2c1` [RO4554339-000]: in the assay on PRKX (CATDS: 0.109723190232525), the potency estimated from few doses was 705 nM.
`COc1cc[nH]c1/C=C1\C(=O)Nc2ccc([N+](=O)[O-])c(N3CC[C@@H](O)C3)c21` [RO0504985-000]: the figures for the potency estimated from few doses in the assay on CDK17 (CATDS: 2.9599513328136099E-2) and with STK16 (CATDS: 3.4591069451125701E-2) were 2050 nM and 1100 nM, respectively.
Turning to `Cl.Cn1c(=O)c(Cc2ccccc2F)cc2cnc(NC3CCOCC3)nc21` [RO3305377-001], the potency estimated from few doses was 976 nM with EPHA2 (compound concentrations: 100 nM and 1000 nM (sheet 'Samples'), CATDS: 2.1099204097422001E-2); 1190 nM in the assay with PTK6 (compound concentrations: 100 nM and 1000 nM (sheet 'Samples'), CATDS: 1.9530380694073899E-2).
In the case of `Cc1occc1-c1nc(N)c(OC[C@@H](N)Cc2c[nH]c3ccccc23)cc1-c1cc2c(C)n[nH]c2cn1` [GSK1660450B], the potency estimated from few doses with CSNK1E (setting [1]) is 144 nM; with STK3 (setting [1]), 93.5 nM; with TNIK (setting [1]), 696 nM.
